# UHRF1 MBD2 ctr: human UHRF1 methylated DNA binding inhibitors | Q96T88 | UHRF1 binding to methylated oligo, TR-FRET | inhibition, % at 4.4 µM | 0.75% of 370,000 active; in the data active = inhibition above about 21%;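 also: UHRF1 SRA domain binding a hemimethylated CpG hairpin DNA probe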
# PRMT1 inh: inhibitors of human PRMT1 | recombinant PRMT1, activity-based probe fluorescence polarization | Q99873 | inhibition, % at 2.79 µM | AID 652257 | 1.3% of 370,000 active;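 active = inhibition above about 21% made by adding two undisclosed values, limit read from the data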
# LEDGF integ inh: blocks HIV-1 LEDGF/p75-dependent DNA integration; 0.64% of 370,000 active; inhibition, % at 3.7 µM; TR-FRET IN-LEDGF/p75 DNA integration, Eu/Cy5; AID 743269;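 active = inhibition above the screen-wide mean plus 3 SD, cut at about 13% in these data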;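 also: signal is the Cy5 over europium emission ratio at 671 and 618 nm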
# ABHD5 PLIN5 PPI: blocks binding of human ABHD5 to perilipin-5; AID 602281; inhibition, % at 4 µM; Split G. princeps luciferase complementation, luminescence, 4 h; 0.78% of 360,000 active; Q00G26+Q8WTS1;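 active = inhibition above the mean inhibition across every tested compound plus 3 SD, cut at about 22% in these data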
# MBD2 DNA inh: MBD2-methylated oligo binding inhibition. Q9UBB5. TR-FRET, MBD2 binding to methylated oligonucleotide. inhibition, % at 4.4 µM. 0.31% of 370,000 active. AID 686964; in the data active = inhibition above about 13%
# rCAG RNA binder: binds r(CAG) RNA repeats; 1.3% of 370,000 active; inhibition, % at 3 µM; r(CAG) RNA repeat, TO-PRO-1 dye displacement fluorescence; AID 651821;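 active = inhibition above the plate cutoff, the mean of all test compounds on that plate plus 3 SD, cut at about 35% in these data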;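 also: higher means more dye released from RNA so lower well fluorescence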
# ABHD5-PLIN5 conf: ABHD5-PLIN5 interaction inhibition, confirmed | shares compounds with ABHD5 PLIN5 PPI | biochemical ABHD5-PLIN5 interaction, luminescence | inhibition, % at 4 µM | 67% of 2,200 active; in the data active = inhibition above about 23%
# HNF4 counter: counter-screen for ABHD5-PLIN5 inhibitors: HNF4 split-luciferase; shares compounds with ABHD5 PLIN5 PPI; HNF4 dimerization, luminescence, biochemical; inhibition, % at 4 µM; 77% of 2,200 active;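 active = mean inhibition across replicate wells exceeding the computed hit threshold, cut at about 13% in these data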;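 also: light from luciferase halves that rejoin when HNF4 fusion proteins dimerize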
# Hits are given with their value; 0 = inactive; - = no result shown. Hits are enriched below; roughly 4.1% of the tested compounds scored in any of these assays.
SMILES,UHRF1 MBD2 ctr,PRMT1 inh,LEDGF integ inh,ABHD5 PLIN5 PPI,MBD2 DNA inh,rCAG RNA binder,ABHD5-PLIN5 conf,HNF4 counter
CCOC(=O)C1=C(c2ccccc2)N=C2SCC(=O)N2C1c1ccc(OCC)c(OCC)c1 (configuration not stated),0,0,0,0,0,0,-,-
O=C(OC12CCCN(C1)/C(=C/c1cccnc1)C2)c1cccc(F)c1 (configuration not stated),0,0,0,-,0,0,-,-
C#CCOCCOCCOCCNc1nc(N2CCN(C(=O)CCCCCCCCCCNC(=O)Cn3cc(CCCCCN)nn3)CC2)nc(N2CCN(C(=O)CCCCCCCCCCNC(=O)[C@H](CO)n3cc(CCCCCN)nn3)CC2)n1,-,-,-,37,-,-,0,0
CC1CCC/C=C/C(=O)c2c(O)cc(O)cc2CC(=O)O1 (configuration not stated),0,0,0,32,0,0,54,70
O=C(Nc1ccc(F)cc1)OCc1cn(Cc2ccccc2)nn1,0,0,0,-,0,0,-,-
O=C(/C=C/c1ccccc1[N+](=O)[O-])c1ccccc1Br,0,0,0,82,0,0,98,98
N#C/C(=C\c1cccc(NC(=O)c2ccccc2Cl)c1)C(=O)NCCc1ccccc1,0,0,0,47,0,0,83,78
CCC1CCCCN1CCCNC(=O)c1ccc2c(c1)N(Cc1ccc(F)cc1)C(=O)c1ccccc1S2=O (configuration not stated),0,0,0,25,0,0,0,0
Cc1ccc(C(=O)c2c(C)oc3c2C(=O)C(=O)c2ccccc2-3)cc1,-,-,-,51.2,-,-,83.9,60.1
Cc1nnnn1/C(=C\c1ccccc1)C(=O)OCC(=O)Nc1ccc(Cl)cc1F,0,0,0,68,0,0,92,85
C[C@@H]1OC(C2CCCCC2)N(C)[C@H]2C[C@H]3c4[nH]c5c(-c6ccccc6)cccc5c4CCN3C(=O)[C@@H]12 (some centres not stated),0,0,0,-,0,0,-,-
CCN(CC)c1cc(Cl)c2nonc2c1N,0,0,0,0,0,0,-,-
COc1ccc(Br)cc1/C=C/C(=O)c1ccc(NC(C)=O)cc1,0,0,0,27.0,0,0,85.5,81.3
COc1ccc(C(C(=O)NCc2ccccc2)n2c(=O)c(-c3ccco3)nc3ccccc32)cc1 (configuration not stated),0,0,0,72.3,0,0,77.8,42.0
CCCCOCCCNC(=O)C[C@H]1C[C@@]2(C(=O)OC)C(=C[C@H](C(C)C)O[C@@H]2C2CC2)N(Cc2cccc3ccccc23)C1=O,0,0,0,-,0,0,-,-
COc1ccc(C(=O)CCc2ccc(OC)c(OC)c2)cc1,0,0,0,0,0,0,-,-
CC(C)CNc1cccc2c1S(=O)(=O)N(Cc1cn(Cc3ccc(C(F)(F)F)cc3)nn1)Cc1ccccc1O2,0,0,0,-,0,0,-,-
Cc1oc(-c2ccccc2Cl)nc1CSCC(=O)NC1CC1,0,0,0,0,0,0,-,-
C=CCN1C(=O)[C@@H](CC(=O)NCc2ccc(C)o2)[C@]2(C(=O)OC)CCCCC=C12,0,0,0,-,0,0,-,-
COCCN1Cc2cc(C(=O)OC)c3c(c2C1=O)c1cc(F)ccc1n3S(=O)(=O)c1ccc(C)cc1,0,0,0,-,0,0,-,-
CC[C@@]1(C(=O)OC)N[C@H](CN(C)C(=O)Nc2ccccc2)[C@@H]2C(=O)N(C)C(=O)[C@@H]21,0,0,0,0,0,0,-,-
CCCC[n+]1c2ccccc2cc2ccccc21,0,0,0,86.7,0,0,101.7,100.3
COc1cccc(/C=C2\CC3(OC(=O)c4ccc(F)cc4)CCCN2C3)c1 (configuration not stated),0,0,0,-,0,0,-,-
C[C@@H]1CCN(C2CC2)S(=O)(=O)c2ccc(N3CC[C@@H](O)C3)cc2O1,0,0,0,-,0,0,-,-
Cc1ccc(NN2C(=O)C=C(c3ccc(Cl)cc3)C2=O)cc1,0,0,0,95,0,0,101,107
SMILES,UHRF1 MBD2 ctr,PRMT1 inh,LEDGF integ inh,ABHD5 PLIN5 PPI,MBD2 DNA inh,rCAG RNA binder,ABHD5-PLIN5 conf,HNF4 counter
COc1ccc(C2CC(=O)C(CS(=O)(=O)c3ccccc3)C(=O)C2)cc1 (configuration not stated),0,0,0,41.5,0,0,53.2,102.0
Cc1ccccc1Oc1nc2c(C)cccn2c(=O)c1/C=C(\C#N)C(=O)Nc1c(C)n(C)n(-c2ccccc2)c1=O,0,0,0,28.1,0,0,49.0,35.3
COc1ccc(-c2cc(C(=O)NN=C/C(C)=C/c3ccccc3)[nH]n2)cc1,0,0,0,-,0,0,-,-
COCC(=O)Nc1ccc2c(c1)C(=O)N(C)[C@@H]1CC[C@@H](CC(=O)OC)O[C@H]1CO2,0,0,0,-,0,0,-,-
COc1ccc(F)cc1-c1cc(C(C)=O)c2n(c1=O)CCC2,0,0,0,-,0,0,-,-
CCCOc1ccccc1-n1sc2c(c1=S)-c1cc(OC)cc3c1N(C(=O)C3=O)C2(C)C,0,0,0,35,0,0,78,67
CC(=O)O[C@@H]1C[C@H]2C(C)(C)C(=O)C=C[C@]2(C)[C@H]2CC[C@@]3(C)[C@H](c4ccoc4)OC(=O)[C@H]4O[C@]43[C@@]21C,0,0,0,27,0,0,43,30
Cc1ccc(C(=O)/C=C/c2ccccc2[N+](=O)[O-])cc1,0,0,0,52,0,0,85,78
C=C1C(=O)OC2CC1C(O)CC(C)=CCCC(C)=CC(O)CC2C (configuration not stated),0,0,0,55,0,0,81,61
Oc1cccc(Nc2nc(N3CCOCC3)nc(N3CCOCC3)n2)c1,0,0,0,25,0,0,0,15
CC1CC(C)CN(C(=O)C2CCN(c3cncnc3)CC2)C1 (configuration not stated),0,0,0,-,0,0,-,-
CCN(CC)S(=O)(=O)c1ccc(N2CCc3ccccc3C2)nc1,0,0,0,44.5,0,0,61.0,72.2
Cc1cccc2sc(N(CCCN(C)C)C(=O)CCc3ccccc3)nc12,0,0,0,26,0,0,0,0
CC(=O)NC1C(=O)N=C(SCC(=O)NC2CCCCC2)NC1=O (configuration not stated),0,0,0,0,0,0,-,-
O=S1(=O)c2c(cccc2N2CCC[C@H]2CO)OCCCN1C1CC1,0,0,0,-,0,0,-,-
O=[N+]([O-])/C=C\c1ccc(N2CCOCC2)cc1,0,0,0,65,0,0,88,89
Cc1cc(C)c(CN2CCN(C(=O)Cn3cc(C)c(=O)[nH]c3=O)CC2)c(C)c1,0,0,0,-,0,0,-,-
COc1ccc(C(=O)/C=C/c2ccccc2)c(OC)c1,0,0,0,26.1,0,0,41.7,28.1
CCCCNC(=O)C[C@H]1C[C@@]2(C(=O)OC)C(=C[C@H](C3CCCC3)O[C@@H]2C)N(CCc2ccc(OC)c(OC)c2)C1=O,0,0,0,-,0,0,-,-
CCOC(=O)[C@@]12CCC3=C1N(CCC3)C(=O)[C@H](CC(=O)NCc1cccs1)C2,0,0,0,-,0,0,-,-
COCCCN1CN(S(=O)(=O)c2ccc(C)cc2C)c2nc3ccccc3nc21,0,0,0,27.8,0,0,0,14.8
CCCN(CC1CC1)C(=O)CN1C(=O)C2CCCCN2C(=O)c2ccccc21 (configuration not stated),0,0,0,-,0,0,-,-

# High-throughput results (PubChem)
